Lassa entry inh: inhibitors of Lassa virus binding or cell entry | Lassa virus pseudotype entry inhibition, cell reporter | Potency, µM (highest dose often 37.9 µM), inactives show at the top dose activity change, negative = inhibition, usual class: inhibitors | actives 1.2% (n = 300,000) | AID 540256; calls by dose curve; tested in HEK293 cells; also: potency is read from the fitted curve at half-maximal effect; nearly all actives have a fitted effect of over 50% in size
MARV entry inh: inhibitors of Marburg virus binding or cell entry | Potency, µM (highest dose often 37.8 µM), without a hit: at the highest dose activity change, negative = inhibition, most hits filed as inhibitors | Marburg virus pseudotyped entry inhibition, cell reporter | actives 1.8% (n = 300,000); calls by dose curve; tested in HEK293 cells; also: potency is read from the fitted curve at half-maximal effect
HCMV inh: blocks human cytomegalovirus replication. HFF cells, HCMV-luciferase reporter, 72 h; stronger effect = lower value. activity change, negative = inhibition, % at 57.5 µM. AID 1259415. actives 4.5% (n = 410,000); in the data active = activity change below about -60%; inconclusive = no clear call, values can overlap the other calls; inactive = above about -39%
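After 16 h attachment at 37C, HFF cells received test compound and HCMV-luciferase (1 PFU/cell); reporter luminescence read 72 h later, data normalized against buffer-only and known inhibitor Salinomycin.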
FMDV inh: blocks foot and mouth disease virus. FMDV antiviral cell-based qHTS. Potency, µM (doses to about 57.9 µM), for inactives: at the top dose activity change, negative = inhibition, most hits filed as inhibitors. actives 1.2% (n = 410,000). AID 1159524; calls by dose curve; tested in HEK293T cells; also: read-out not given here; potency is read from the fitted curve at half-maximal effect; nearly all actives have a fitted effect of over 45% in size
* = called active by the depositor; ? = inconclusive; . = no result given; [ ] = dose if it differs, or a comment. Only some compounds are listed: those with a hit (about 6.2% of all), similar ones and a draw of the others. % is scaled to controls: 0 for no effect and ±100 for the full control effect.

SMILES	Lassa entry inh	MARV entry inh	HCMV inh	FMDV inh
O=C(CCNS(=O)(=O)c1ccc(Br)s1)Nc1ccc(Cl)cc1	-5.7%	-6.2%	?	.
COc1ccc(C(C#N)=Cc2ccccc2OC)cc1	.	.	-88.1*	-13.0%
CCOC(=O)c1ccc(NC(=S)NC(=O)c2cncc(Br)c2)cc1	14.0%	4.8%[46.1 µM]	-71.9*	-7.6%
CC(=O)Nc1ccc(S(=O)(=O)N2CCN(C(=O)N3CCCC3)CC2)cc1	.	3.8%[46.1 µM]	-21.5	0.3%
COc1ccc(CN2CCCC(C(=O)c3ccc(Cl)cc3)C2)c(OC)c1 (stereo not given)	?	?	19.0	-24.6%
CCN1CCN(CC(=O)N2N=C(c3cccs3)CC2c2ccc(F)cc2)C(=O)C1=O (stereo not given)	-2.2%	7.0%	0.0	9.2%
O=C(NCc1ccc2c(c1)OCO2)C1CC(=O)N(C2CCCCCCC2)C1 (stereo not given)	-12.0%	7.1%	-22.8	-7.5%
CC(=O)Nc1cccc(NC(=O)CSc2nc(C)c(C)c(C)c2C#N)c1	28.4%	?	-11.6	?
Cc1nc2ncnn2c(N2CCC(C(=O)NC3CCCC3)CC2)c1Cc1ccccc1	?	-21.2%	-0.2	-28.7%
O=C(CCl)N(C/C=C/c1ccccc1)c1ccc2c(c1)OCCO2	?	16.9%[46.1 µM]	58.1	25.1µM*
CC(=O)Nc1ccc(NC(=O)Cn2c(=O)n(-c3ccc(C)cc3)c(=O)c3oc4ccccc4c32)cc1	?	?	-64.9*	0.8%
Cc1cc(NC(=O)CSc2nnc(C)n2-c2ccccc2)no1	-14.1%[46.1 µM]	3.4%[46.1 µM]	14.1	24.3%
CCOc1cc(C(=O)N/N=C/c2ccoc2)cc(OCC)c1OCC	.	.	-88.0*	4.9%
CN(CCc1ccccn1)C(=O)c1ccc(OC(F)(F)F)cc1	-6.8%[46.1 µM]	9.5%[46.1 µM]	?	-6.9%
Cc1ccc(C(=O)N2CCN(c3ccc(NC(=O)c4ccc5c(c4)OCCO5)cc3)CC2)cc1	?	?	51.9	14.1µM*
c1cncc(-c2nc3cc4ccccc4cc3[nH]2)c1	-23.6%	?	171.3	.
CCCCn1nc(C(=O)N(C)C2CCCCC2)c2ccccc2c1=O	.	.	-106.2*	-15.2%
COc1ccc2sc3c(=O)[nH]c4ccccc4c3c2c1	-1.2%	1.6%[46.1 µM]	-82.9*	-21.8%
CC(=O)c1cccc(N=c2scc(-c3ccc(S(=O)(=O)N4CCOCC4)cc3)n2CCO)c1	?	?	-98.4*	20µM*
CC1CCCC(NC(=O)c2n[nH]c(=O)c3ccccc23)C1C (stereo not given)	-1.0%	10.7%	9.2	32.1%
Cc1ccc(C)c(N2CCN(S(=O)(=O)c3c(C)noc3/C=C/N(C)C)CC2)c1	?	12.6µM*	-10.4	?
Cc1ccc(C(=O)NC(NC(=O)c2ccc(C)cc2)c2cccc([N+](=O)[O-])c2)cc1	-16.8%	-23.5%	-60.2*	3.8%
C=CCOc1ccccc1CNc1ccc2c(c1)OCCO2	11.2µM*	?	.	17.8µM*
CN(C(Cc1ccc(OS(=O)(=O)c2cccc3cnccc23)cc1)C(=O)N1CCN(c2ccccc2)CC1)S(=O)(=O)c1cccc2cnccc12 (stereo not given)	.	.	.	-18.9%
CCCCn1c(N)c(N(CCOC)C(=O)c2ccc(N3CCCC3=O)cc2)c(=O)[nH]c1=O	.	.	-100.7*	-22.8%
SMILES	Lassa entry inh	MARV entry inh	HCMV inh	FMDV inh
COc1ccc(C(=O)COc2nc(C)cc(C)c2C#N)cc1	-3.5%	?	-63.6*	-9.7%
COC(=O)c1ccc(N2C(=O)c3cc(N4CCOCC4)c([N+](=O)[O-])cc3C2=O)cc1	2.4%	?	38.5	-29.3%
NC(=S)NN=Cc1cc(-c2cccc(N)c2)ccn1	.	.	-99.7*	0.0%
O=C(CCN1C(=O)C2C3C=CC(C4CC34)C2C1=O)OCC(=O)c1ccccc1 (stereo not given)	13.5%	3.6%	-82.8*	-12.0%
C(=C\c1sc(Nc2ccccc2)n[n+]1-c1ccccc1)/c1ccccc1	.	.	-3.7	6.31µM*
COc1cc(C=c2c3ccccc3n3c2cc(-c2ccccc2)[n+]3C)cc(OC)c1OC	14.1µM*	?	-100.9*	?
COc1ccc(C(=O)N2CCN=C2SCc2cccnc2)cc1OC	.	.	-1.8	-23.1%
Cc1ccc(N/C(N)=N/c2nc3c(c(=O)[nH]2)CCCC3)c(C)c1	?	?	-26.8	.
COC(=O)C1=C(C)NC(=O)/C1=C\c1cc(C)n(-c2cc(C)cc(C)c2)c1C	?	?	-30.7	-18.8%
O=C(CCc1ccccc1)NNC(=O)c1ccccc1C(=O)O	4.61µM*	-1.6%	38.2	-7.3%
CN1CCN(S(=O)(=O)c2ccc(Oc3ccc(F)c(Cl)c3)nc2)CC1	3.9%[46.1 µM]	7.3%[46.1 µM]	-32.6	-9.8%
COCc1cc([C@@H]2C[C@H]3CN(c4ccccc4)C(=O)[C@]34CCCN24)ccc1OC	.	.	-94.0*	11.2%
O=[N+]([O-])c1cccc(/C=N/Nc2cc(Cl)nc(-c3ccccc3)n2)c1	10µM*	-2.8%[46.1 µM]	-14.2	?
Cc1[nH]c2ccccc2c1C(=O)CSC(=S)N(C)C	2.9%	2.1%	-34.1	14.9%
O=C(CN(Cc1ccccc1)S(=O)(=O)c1ccc(Br)cc1)NCC1CCCO1 (stereo not given)	-5.4%	-25.8%[46.1 µM]	-23.1	-14.9%
N#Cc1ccc(/C=C(\C(=O)C(=O)O)c2ccc3ccccc3n2)cc1	.	.	26.8	41.0%
CN(C)CCCN(C(=O)c1ccc(S(=O)(=O)N2CCCCC2)cc1)c1nc2cc3c(cc2s1)OCO3	?	?	-7.4	0.0%
Cc1cc(C)n2c(SCC(=O)N3CCN(S(=O)(=O)c4ccc(Cl)cc4)CC3)nnc2n1	-11.5%	14.4%[46.1 µM]	-73.2*	5.9%
CC1CCCN(C(=S)Nc2ccc(S(=O)(=O)N3CCCCC3)cc2)C1 (stereo not given)	-14.3%[46.1 µM]	-22.4%[46.1 µM]	-67.0*	-4.3%
COc1ccc(-c2ccc(C#N)c(SCC(=O)NCCc3ccccc3)n2)cc1OC	.	-1.8%	.	-16.2%
Cc1ccc(-c2nn(-c3ccccc3)cc2C(=O)Nc2ccc(C)c(S(=O)(=O)N3CCOCC3)c2)cc1	-4.0%	-10.7%	-20.5	4.8%
COc1ccc(NC(=O)CSc2nc3sc(C)c(C)c3c(=O)n2Cc2ccco2)cc1	12.3%[14.3 µM]	?	-9.1	0.0%
CCCCCc1c(-c2ccc(Br)cc2)ncn1CCc1ccccc1OC	.	.	-104.4*	?
C/C=N\NC(=O)COc1cc(C)ccc1C	23.7%	-6.8%[46.1 µM]	-60.1*	-5.6%
O=C(CNC(=O)c1ccccc1Cl)N/N=C/c1ccc([N+](=O)[O-])s1	?	?	-92.8*	-10.3%
SMILES	Lassa entry inh	MARV entry inh	HCMV inh	FMDV inh
COC(=O)c1ccccc1NC(=O)c1nn(-c2ccc(OC)cc2)c(=O)c2c1c1ccccc1n2C	8.6%[46.1 µM]	10.6%[46.1 µM]	8.5	-12.1%
CCn1c(CSCc2ccccc2)n[nH]c1=S	-11.6%	1.2%[46.1 µM]	-73.1*	-7.7%
O=c1[nH]c2ccc(Cl)cc2c(-c2ccccc2)c1N1CCN(CCO)CC1	?	10.3µM*	-27.6	-24.4%
CC(=O)Nc1nc(-c2ccc3c(c2)CCO3)cs1	.	.	-76.2*	15.3%
CC(C)CN1CC(=O)N2C(c3ccccc3)c3[nH]c4ccccc4c3C[C@H]2C1=O (stereo not given in full)	.	.	7.6	6.5%
CCCn1c(CN2CCN(C(=O)OCC)CC2)nc2cc([N+](=O)[O-])ccc21	?	?	-76.4*	?

Bioassay records from PubChem.
